Compound activity: PubChem, The Scripps Research Institute Molecular Screening Center
PLCg1 inh: PLC-gamma1 (human) inhibition, primary screen. P19174. purified PLC-gamma1, fluorogenic substrate, fluorescence. inhibition, % at 12.2 µM. 370,000 compounds, 0.84% hits. AID 720700; in the data active means inhibition above about 9.5%
PLC-beta3 inh: inhibitors of human phospholipase C beta3; Q01970; Purified PLC-beta3, fluorogenic substrate, fluorescence; inhibition, % at 12.2 µM; 370,000 compounds, 0.18% hits; in the data active means inhibition above about 11%
proKLK7 act: activates the human kallikrein-7 zymogen; P49862; purified proKLK7, EDANS-DABCYL substrate fluorescence; 100% is mature enzyme control, 0% vehicle; activation, % at 7 µM; 370,000 compounds, 0.9% hits;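 active means activation above the mean of all tested compounds plus 3 SD, computed per campaign excluding outliers beyond control limits, cut at about 13% in these data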
ADAM17 inh: inhibitors of human ADAM17 | P78536 | recombinant ADAM17, EDANS/DABCYL FRET peptide cleavage | inhibition, % at 6.95 µM | 370,000 compounds, 0.83% hits | AID 720648;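 active means inhibition above the mean of compounds lying between control limits plus 3 SD, set per campaign, cut at about 8.5% in these data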
ADAM10 inh: inhibitors of human ADAM10. O14672. recombinant ADAM10, EDANS/DABCYL FRET peptide cleavage, 3 h. inhibition, % at 7 µM. 370,000 compounds, 0.62% hits. AID 720582;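 active means inhibition above a per-campaign cutoff equal to the mean of compounds falling between control-based bounds plus 3 SD, cut at about 20% in these data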
Target sequence (O14672 214-748 limits assumed): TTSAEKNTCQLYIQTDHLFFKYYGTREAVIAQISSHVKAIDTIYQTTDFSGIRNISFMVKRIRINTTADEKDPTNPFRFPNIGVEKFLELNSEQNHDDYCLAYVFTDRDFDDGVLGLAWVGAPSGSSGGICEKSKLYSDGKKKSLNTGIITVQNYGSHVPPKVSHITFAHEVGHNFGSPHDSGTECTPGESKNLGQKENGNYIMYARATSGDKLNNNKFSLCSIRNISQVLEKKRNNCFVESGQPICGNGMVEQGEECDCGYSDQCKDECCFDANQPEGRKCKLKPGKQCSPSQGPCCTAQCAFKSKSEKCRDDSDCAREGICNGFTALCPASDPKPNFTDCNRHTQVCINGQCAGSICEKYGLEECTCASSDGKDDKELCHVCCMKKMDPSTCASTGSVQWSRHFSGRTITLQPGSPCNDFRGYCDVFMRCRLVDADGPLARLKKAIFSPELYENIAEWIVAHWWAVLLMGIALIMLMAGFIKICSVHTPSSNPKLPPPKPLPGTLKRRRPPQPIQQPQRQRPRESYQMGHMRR
KLK7 act conf: proKLK7 activation, confirmation; activation, % at 7 µM; purified proKLK7, EDANS-DABCYL substrate fluorescence; scaled: vehicle 0, mature enzyme 100; shares compounds with proKLK7 act; 3,200 compounds, 68% hits;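 active means activation, as change over the incubation, above the mean of all tested compounds plus 3 SD, cut at about 13% in these data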
EDANS-DABCYL int: optically interferes with EDANS-DABCYL signal, flagging KLK7 hits. EDANS-DABCYL substrate fluorescence interference, no enzyme, 4 h; solvent 0%, active enzyme control 100%. 3,200 compounds, 80% hits. activation, % at 7 µM. shares compounds with proKLK7 act;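 active means activation above the all-compound mean plus 3 SD, ignoring values outside control-based bounds, cut at about 4.8% in these data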;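 further: value is the 4 h activation minus the activation read at time zero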
K7 EDANS ctr: EDANS fluorescence interference in dose response, no enzyme | EDANS-DABCYL peptide fluorescence interference | shares compounds with proKLK7 act | 250 compounds, 20% hits | EC50, µM;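 active means compounds that raise the fluorescence signal in this interference counterscreen, with EC50 at or below 10 µM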;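 further: intact quenched peptide substrate alone read at 355 nm excitation and 520 nm emission; signal is fluorescence gain from T0 to T4 after four hours at room temperature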
Of the large screens only hits and unclear results are named; the others gave an inactive call (follow-up assays come after a bar, where shown). In the library only some 2.9% were active in any assay of this set; here they are far more common.

COc1ccc2c(C)c(CC(=O)N3CCN(C(=O)C4COc5ccccc5O4)CC3)c(=O)oc2c1 (stereo not given)	none
CC(C)(C)OC(=O)C[C@@H]1C/C=C\C[C@@H](CC(=O)N[C@H](CO)Cc2ccccc2)C(=O)N2CCC[C@@H]2COC1=O	none
CCOC(=O)CC(=O)CSc1nc(N)c(C#N)c(-c2ccc(F)cc2)c1C#N	proKLK7 act 14 | KLK7 act conf 13 | EDANS-DABCYL int 13
O=C(O)c1cccc(Nc2nc(-c3ccc([N+](=O)[O-])cc3)nc3ccccc23)c1	none
COc1ccc(-c2cc(=O)c3cc(O)ccc3o2)cc1	none
COCCN(C(=O)COC(=O)c1ccccc1NCc1ccco1)c1c(N)n(Cc2ccccc2)c(=O)[nH]c1=O	none
c1ccc(Cn2c(SCC3CCCCC3)nnc2-c2cccnc2)cc1	none
COC(=O)C1CN(Cc2ccc(OC)cc2)CCS(=O)(=O)N1Cc1ccc(C)cc1 (stereo not given)	none
O=C(Nc1cccnc1)c1coc(=O)c2ccccc12	proKLK7 act 460 | KLK7 act conf 355 | EDANS-DABCYL int 343
COc1ccc(CNC(=S)NNC(=O)c2cc3ccccc3o2)cc1	proKLK7 act 17 | KLK7 act conf 21 | EDANS-DABCYL int 21
CCOC(=O)N1CCc2[nH]c3ccc(C)cc3c2C1	proKLK7 act 16.6 | KLK7 act conf 22.8 | EDANS-DABCYL int 23.5
CCOC(=O)c1c(CN2CCN(C)CC2)oc2ccc(O)cc12	none
COC(=O)c1c(N)n(CCCN2CCOCC2)c2nc3ccccc3nc12	proKLK7 act 43.4 | KLK7 act conf 75.0 | EDANS-DABCYL int 80.3
CC(=O)Nc1ccc(C2Nc3ccccc3C(=O)N2C2CCCCC2)cc1 (stereo not given)	proKLK7 act 13 | KLK7 act conf 30 | EDANS-DABCYL int 26 | K7 EDANS ctr inactive
COc1ccc(C2C(C(=O)Nc3ccc(Cl)cc3)CCC(=O)N2c2ccc(OC)cc2)cc1 (stereo not given)	none
Cc1cc(C)c2c(N)c(C(=O)Nc3ncc(C)s3)sc2n1	proKLK7 act 33.0 | KLK7 act conf inactive | EDANS-DABCYL int inactive
CCCn1c(/C=C/c2cc[n+](C)cc2)nc2ccccc21	proKLK7 act 50 | KLK7 act conf 61 | EDANS-DABCYL int 72
CC(C)NC[C@@H](O)c1ccc(O)c(O)c1	proKLK7 act 33 | KLK7 act conf 51 | EDANS-DABCYL int 49
COC(=O)[C@H](C)N(Cc1cn(Cc2ccccc2)nn1)S(=O)(=O)c1ccccc1Br	none
C[C@H](CO)N1C[C@H](C)[C@@H](CN(C)S(=O)(=O)c2ccccc2)Oc2c(NC(=O)C3CCCCC3)cccc2C1=O	none
CCOC(=O)c1nn(-c2ccc(F)cc2)cc1O	none
CC(=O)Oc1ccc2c(=O)c(-c3ccccc3)c(C)oc2c1	proKLK7 act 121 | KLK7 act conf 446 | EDANS-DABCYL int 384
Cc1c(CC(=O)N2CCN(C(=O)C3COc4ccccc4O3)CC2)c(=O)oc2cc(O)cc(O)c12 (stereo not given)	proKLK7 act 61.0 | KLK7 act conf 68.3 | EDANS-DABCYL int 67.3
COc1cc2c3nnc(-c4ccc(F)cc4)c-3cn(Cc3ccc(F)cc3)c2cc1OC	proKLK7 act 13 | KLK7 act conf inactive | EDANS-DABCYL int inactive
N#Cc1c(N2CCOCC2)nc(N)c2c(N)nc3c(c12)CC(CCl)O3 (stereo not given)	proKLK7 act 72.7 | KLK7 act conf 76.0 | EDANS-DABCYL int 19.3 | K7 EDANS ctr inactive
CCOC(=O)Nc1c2ccccc2nc2ccccc12	proKLK7 act 14 | KLK7 act conf 38 | EDANS-DABCYL int 43
CN(C)C(=O)COC(=O)c1cc(Cl)cc(Cl)c1N	proKLK7 act 25.3 | KLK7 act conf 24.3 | EDANS-DABCYL int 30.9
CCO[C@@H]1OC(C(=O)NCc2ccccc2)=C[C@H](c2ccc(Br)cc2)[C@H]1CCCO	none
COc1ccc2oc(-c3ccncc3)cc(=O)c2c1	proKLK7 act 21 | KLK7 act conf 37 | EDANS-DABCYL int 33
CCN(CC)CCNC(=O)c1cc2c(s1)-c1ccccc1SC2	proKLK7 act 76 | KLK7 act conf 57 | EDANS-DABCYL int 55
COc1cc(/C=C(\C#N)C(=O)Nc2ccccc2)ccc1OCCN1CCOCC1	none
CC1CCN(C(=O)COC(=O)c2ccccc2NCCO)CC1	proKLK7 act 21 | KLK7 act conf 26 | EDANS-DABCYL int 22
CC1(Cc2ccccc2C#N)C(=O)Nc2ccc(OC(F)(F)F)cc21 (stereo not given)	none
COc1ccc2cc(C(=O)C3CCCN(Cc4ccccn4)C3)ccc2c1 (stereo not given)	proKLK7 act 39 | KLK7 act conf inactive | EDANS-DABCYL int inactive
COc1ccc(Br)c(C(=O)Nc2nc3ccccc3[nH]2)c1	none
Oc1ccc(C[C@@H](CN2CCCC2CN2C(=S)NC[C@@H]2Cc2ccccc2)N2C[C@H](Cc3ccccc3)N(CC3CCCCC3)C2=S)cc1 (stereo not given in full)	none
CC[C@]12c3[nH]c4ccc(Cl)cc4c3CCN1C(=O)[C@@H](CC(=O)NCC13CC4CC(CC(C4)C1)C3)C[C@@H]2C(=O)N1CCN(C(=O)c2ccco2)CC1	ADAM10 inh 35
CC(C)C[C@H]1COc2cc(N3CCCC3)ccc2S(=O)(=O)N1C	none
CCn1ccnc1CN1CCCC(C(=O)c2ccc3cc(OC)ccc3c2)C1 (stereo not given)	proKLK7 act 36 | KLK7 act conf inactive | EDANS-DABCYL int inactive
COc1ccc(-c2csc(C(C)(O)c3cccc(F)c3)n2)cc1 (stereo not given)	none
CCOC(=O)c1[nH]c2cc(OC)c(OC)cc2c1NC(=O)CCN1CCSCC1	proKLK7 act 16 | KLK7 act conf inactive | EDANS-DABCYL int 8.7
CC(C)c1ccccc1NC1=CC(=O)CC(C)(C)C1	none
CCOC(=O)[C@]12CCCCC/C=C\1N(CCc1ccc(Cl)cc1)C(=O)[C@H]2CC(=O)N1CCOCC1	none
COc1ccccc1-c1cnc(C(O)c2ccc(Cl)cc2C)[nH]1 (stereo not given)	none
COC(=O)[C@@]12C[C@@H](CC(=O)NCc3cccs3)C(=O)N(Cc3ccco3)C1=CCC(C)(C)C2	none
COc1ccc(-c2cn3cccnc3n2)cc1NS(=O)(=O)c1ccccc1	proKLK7 act 16.3 | KLK7 act conf inactive | EDANS-DABCYL int 5.2
COc1ccccc1C(=O)N1CCN(Cc2ccc3c(c2)OCO3)CC1	none
O=C(NCCc1c[nH]c2ccccc12)OCc1cn(Cc2ccc(F)cc2F)nn1	none
